# Laboratory results as given in PubChem BioAssay (NCATS).
# Inconclusive results are not listed. Where a call stands in place of a potency, no number is given. A number with no mark means an inactive call. Calls of active or inactive are those of the source. The call rests on the fitted dose curve; in most records, active means well fitted inhibition curve with a large enough effect; inconclusive means small, poorly fitted or top-dose-only effect; inactive means flat fitted curve, though single readings scatter.
# Legend:
# CRL-7250 [1] = assay: Cytotoxic Profiling of Annotated Libraries Using Quantitative High-Throughput Screening (AID 1296008); details: Five cell lines viability, CellTiter-Glo ATP luminescence, 48-72 h; max response: hits give low values; further: potency means the concentration at half of the fitted maximal effect
# Summary of the method: (§1)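 Cytotoxicity was measured as CellTiter-Glo ATP luminescence, read after 10 min at room temperature. Compound treatment of the cells lasted 48 or 72 hr at 37 degrees Celsius in a qHTS format.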
# HEK293 = assay: as above; details: Five cell lines viability, CellTiter-Glo ATP luminescence, 48-72 h; max response: hits give low values
# Summary of the method: as §1
# HaCat [2] = assay: as above; details: Five cell lines viability, CellTiter-Glo ATP luminescence, 48-72 h; max response: hits give low values
# Summary of the method: as §1
# NIH3T3 = assay: as above; details: Five cell lines viability, CellTiter-Glo ATP luminescence, 48-72 h; max response: hits give low values
# Summary of the method: as §1
# MCC-13 = assay: qHTS assay to identify novel small-molecules to repurpose for Merkel cell carcinoma treatment (AID 1296009); details: MCC and control cell lines, CellTiter-Glo viability, 72 h; series mostly up to 46 µM
# Summary of the method: (§2)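 After compound transfer in DMSO, plates were kept 72 hr at 37 degree celsius. Luminescent ATP signal from CellTiter-Glo served as viability measure, normalized against DMSO and no-cell controls.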
# MCC-26 = assay: as above; details: MCC and control cell lines, CellTiter-Glo viability, 72 h; series mostly up to 46 µM
# Summary of the method: as §2
# MKL-1 = assay: as above; details: MCC and control cell lines, CellTiter-Glo viability, 72 h; series mostly up to 46 µM
# Summary of the method: as §2
# PAD = assay: qHTS profiling for inhibitors of Plasmodium falciparum proliferation (AID 504749); further: potency means the concentration at half of the fitted maximal effect; details: P. falciparum in erythrocytes, SYBR Green DNA, 72 h; series mostly up to 28.7 µM
# Summary of the method: (§3)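 Three-day growth assay of blood-stage parasites in erythrocytes (0.3% parasitemia, 2.5% hematocrit) at 37 C, 5% CO2, quantified by SYBR Green DNA staining after overnight detergent lysis.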
# PC15 = assay: as above; details: P. falciparum in erythrocytes, SYBR Green DNA, 72 h; series mostly up to 28.7 µM
# Summary of the method: as §3
# PC26 = assay: as above; details: P. falciparum in erythrocytes, SYBR Green DNA, 72 h; series mostly up to 28.7 µM
# Summary of the method: as §3
# PC49 = assay: as above; details: P. falciparum in erythrocytes, SYBR Green DNA, 72 h; series mostly up to 28.7 µM
# Summary of the method: as §3
# SC27B = assay: as above; details: P. falciparum in erythrocytes, SYBR Green DNA, 72 h; series mostly up to 28.7 µM
# Summary of the method: as §3
# TAB109 = assay: as above; details: P. falciparum in erythrocytes, SYBR Green DNA, 72 h; series mostly up to 28.7 µM
# Summary of the method: as §3
# TAB113 = assay: as above; details: P. falciparum in erythrocytes, SYBR Green DNA, 72 h; series mostly up to 28.7 µM
# Summary of the method: as §3
# TAB165 = assay: as above; details: P. falciparum in erythrocytes, SYBR Green DNA, 72 h; series mostly up to 28.7 µM
# Summary of the method: as §3
# W2 = assay: as above; details: P. falciparum in erythrocytes, SYBR Green DNA, 72 h; series mostly up to 28.7 µM
# Summary of the method: as §3
# KB-3-1 = assay: Cytotoxic Profiling of Annotated Libraries Using Quantitative High-Throughput Screening (AID 1296008); details: Five cell lines viability, CellTiter-Glo ATP luminescence, 48-72 h; max response: hits give low values; further: potency means the concentration at half of the fitted maximal effect
# Summary of the method: as §1
# HEK293T = assay: qHTS assay to identify novel small-molecules to repurpose for Merkel cell carcinoma treatment (AID 1296009); details: MCC and control cell lines, CellTiter-Glo viability, 72 h; at 44.8 µM (top of the series)
# Summary of the method: as §2
# CRL-7250 [3] = assay: as above; details: MCC and control cell lines, CellTiter-Glo viability, 72 h; at 44.8 µM (top of the series) unless noted
# Summary of the method: as §2
# HACAT [4] = assay: as above; details: MCC and control cell lines, CellTiter-Glo viability, 72 h; at 44.8 µM (top of the series) unless noted
# Summary of the method: as §2
# Further: nearly all actives have a fitted effect of over 60% in size.
structure (smiles),measurement,setting,value
CCC(=O)C(CCN(C)C)(c1ccccc1)c1ccccc1,max response,CRL-7250 [1],-11.9%
same,max response,HEK293,-18.5%
same,max response,HaCat [2],-17.8%
same,max response,NIH3T3,2.72%
same,Potency,MCC-13,inactive
same,Potency,MCC-26,inactive
same,Potency,MKL-1,inactive
CCNc1nc(Cl)nc(NCC)n1,Potency,PAD,inactive
same,Potency,PC15,inactive
same,Potency,PC26,inactive
same,Potency,PC49,inactive
same,Potency,SC27B,inactive
same,Potency,TAB109,inactive
same,Potency,TAB113,inactive
same,Potency,TAB165,inactive
same,Potency,W2,inactive
same,max response,CRL-7250 [1],-9.95%
same,max response,HEK293,1.01%
same,max response,KB-3-1,-15.4%
same,max response,NIH3T3,-12.6%
same,Potency,MCC-13,inactive
same,Potency,MCC-26,inactive
same,Potency,MKL-1,inactive
CCN1CCCC1CNC(=O)C(O)(c1ccccc1)c1ccccc1 (configuration not stated),max response,CRL-7250 [1],-23.4%
same,outcome,HEK293,inactive
same,max response,HaCat [2],-7.18%
same,outcome,NIH3T3,inactive
same,outcome,HEK293T,inactive
same,Potency,MCC-13,inactive
same,Potency,MCC-26,inactive
same,Potency,MKL-1,inactive
Nc1ccc(Cl)cc1C(=O)c1ccccc1F,max response,CRL-7250 [1],-4.36%
same,max response,HEK293,-6.5%
same,max response,HaCat [2],0.566%
same,max response,NIH3T3,0.255%
same,Potency,MCC-13,inactive
same,Potency,MCC-26,inactive
same,Potency,MKL-1,inactive
CCCCCCCCC(=O)NCc1ccc(O)c(OC)c1,Potency,PAD,inactive
same,Potency,PC15,inactive
same,Potency,PC26,inactive
same,Potency,PC49,inactive
same,Potency,SC27B,inactive
same,Potency,TAB109,inactive
same,Potency,TAB113,inactive
same,Potency,TAB165,inactive
same,Potency,W2,inactive
same,max response,CRL-7250 [1],-16.7%
same,max response,HEK293,-94.9%
same,max response,HaCat [2],-25.6%
same,max response,KB-3-1,-3.93%
same,max response,NIH3T3,-70.4%
same,Potency,MCC-13,inactive
same,Potency,MCC-26,inactive
same,Potency,MKL-1,inactive
O=C1CN2CCOC2(c2ccccc2Cl)c2cc(Cl)ccc2N1 (configuration not stated),outcome,CRL-7250 [1],inactive
same,max response,HEK293,-3.36%
same,max response,HaCat [2],-2.33%
same,outcome,NIH3T3,inactive
same,outcome,CRL-7250 [3],inactive
same,Potency,MCC-13,inactive
same,Potency,MCC-26,inactive
same,Potency,MKL-1,inactive
CCCOC(=O)Cc1ccc(OCC(=O)N(CC)CC)c(OC)c1,max response,CRL-7250 [1],-7.4%
same,max response,HEK293,-10.1%
same,max response,HaCat [2],-1.71%
same,max response,KB-3-1,-8.87%
same,max response,NIH3T3,-20.5%
same,Potency,MCC-13,inactive
same,Potency,MCC-26,inactive
same,Potency,MKL-1,inactive
Nc1ccccc1C(=O)OCC(O)CO (configuration not stated),max response,CRL-7250 [1],1.8%
same,outcome,HEK293,inactive
same,max response,NIH3T3,-1.39%
same,outcome,HEK293T,inactive
same,Potency,MCC-13,inactive
same,Potency,MCC-26,inactive
same,Potency,MKL-1,inactive
CN1[C@@H]2CC[C@H]1CC(OC(=O)c1cc(Cl)cc(Cl)c1)C2 (some centres not stated),max response,CRL-7250 [1],-20.4%
same,Potency,HEK293,26.6 µM (active)
same,max response,HaCat [2],3.49%
same,max response,KB-3-1,-13.9%
same,Potency,MCC-13,inactive
same,Potency,MCC-26,inactive
same,Potency,MKL-1,inactive
C[C@H](CN1CCOCC1)C(C(=O)N1CCCC1)(c1ccccc1)c1ccccc1,max response,CRL-7250 [1],-21.1%
same,max response,HaCat [2],-13.3%
same,max response,KB-3-1,1.9%
same,max response,NIH3T3,-7.32%
same,Potency,MCC-13,inactive
same,Potency,MCC-26,inactive
same,Potency,MKL-1,inactive
Oc1c(Br)cc(Br)cc1Br,Potency,PAD,inactive
same,Potency,PC15,inactive
same,Potency,PC26,inactive
same,Potency,PC49,inactive
same,Potency,SC27B,inactive
same,Potency,TAB109,inactive
same,Potency,TAB113,inactive
same,Potency,TAB165,inactive
same,Potency,W2,inactive
same,max response,CRL-7250 [1],-10.6%
same,max response,HaCat [2],-13%
same,max response,KB-3-1,-5.6%
same,max response,NIH3T3,-1.39%
same,Potency,MCC-13,inactive
same,Potency,MCC-26,inactive
same,Potency,MKL-1,inactive
CC(C)=CCN1CC[C@@]2(C)c3cc(O)ccc3C[C@@H]1[C@@H]2C,max response,CRL-7250 [1],-10.3%
same,max response,HaCat [2],-13.3%
same,max response,KB-3-1,-12.1%
same,max response,NIH3T3,-2.79%
same,Potency,MCC-13,inactive
same,Potency,MCC-26,inactive
same,Potency,MKL-1,inactive
CC(Cc1ccccc1)NCc1ccccc1Cl (configuration not stated),Potency,PC15,inactive
same,Potency,PC49,inactive
same,Potency,SC27B,inactive
same,Potency,W2,5.36 µM (active)
same,max response,CRL-7250 [1],-20.3%
same,max response,HaCat [2],-41.8%
same,max response,KB-3-1,-8.17%
same,max response,NIH3T3,-14.1%
same,Potency,MCC-13,inactive
same,Potency,MCC-26,inactive
same,Potency,MKL-1,inactive
CCC1(CC)C(=O)NC(=O)NC1=O,Potency,PAD,inactive
same,Potency,PC15,inactive
same,Potency,PC26,inactive
same,Potency,PC49,inactive
same,Potency,SC27B,inactive
same,Potency,TAB109,inactive
same,Potency,TAB113,inactive
same,Potency,TAB165,inactive
same,max response,CRL-7250 [1],-2.88%
same,outcome,HaCat [2],inactive
same,max response,KB-3-1,-1.45%
same,outcome,NIH3T3,inactive
same,outcome,HACAT [4],inactive
same,Potency,MCC-13,inactive
same,Potency,MCC-26,inactive
same,Potency,MKL-1,inactive
